This is an account of results in PubChem BioAssay (NCATS).

For experiment [1], the target named is Catechol O-methyltransferase (Homo sapiens) (UniProt P21964). Briefly: Confirmatory Screen for Target Class Profiling of Small Molecule Inhibitors of Methyltransferases (AID 1745852; calls by dose curve; note: potency is the fitted concentration of half-maximal effect; for activity change, negative = inhibition: % is set by controls: 0 for no effect and ±100 for the full control effect). Particulars: MTase-Glo luminescence, SAH detection, recombinant enzyme; measured here: COMT max response; stronger effect = lower value.
The target in experiment [2] is Guanidinoacetate N-methyltransferase (Homo sapiens) (UniProt Q14353). Described as above. Particulars: MTase-Glo luminescence, SAH detection, recombinant enzyme; activity change, negative = inhibition: at 57.3 µM (top of the series) unless noted.
The target in experiment [3] is Nicotinamide N-methyltransferase (Homo sapiens) (UniProt P40261). The description is as above. Particulars: MTase-Glo luminescence, SAH detection, recombinant enzyme; measured here: NNMT max response; stronger effect = lower value.
Experiment [4] deals with Phenylethanolamine N-methyltransferase (Homo sapiens) (UniProt P11086). Described as above. The conditions noted are these: MTase-Glo luminescence, SAH detection, recombinant enzyme; measured here: PNMT max response; stronger effect = lower value.
For experiment [5], the target named is Glutathione peroxidase 1 (Homo sapiens) (UniProt P07203). Description: Primary qHTS Assay for Inhibitors of Recombinant Selenoprotein Glutathione Peroxidase 1 (GPX1) (AID 1845191). Note: nearly all actives have a fitted effect of over 65% in size. The conditions noted are these: recombinant GPX1, GR-coupled NADPH fluorescence, 15 min; series mostly up to 48.8 µM. Put shortly: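 GR-coupled assay: compounds preincubated 30 min at room temperature with GPX1, then reaction started with CHP; final 10 nM GPX1, 1 mM GSH, 0.5 mM CHP, 0.5 mM NADPH, 100 nM GR, 0.01% BSA, pH 7.5 Tris buffer. NADPH fluorescence (340/450 nm) read at 0 and 15 min.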
(In general: qHTS replaces the single test concentration by a dilution series.)

The target in experiment [6] is Phospholipid hydroperoxide glutathione peroxidase GPX4 (Homo sapiens) (UniProt P36969). Description: Primary qHTS Assay for Inhibitors of Recombinant Selenoprotein Glutathione Peroxidase 4 (GPX4) (AID 1845192). For activity change, negative = inhibition: % is set by controls: 0 for no effect and ±100 for the full control effect. Note: nearly all actives have a fitted effect of over 65% in size. Note: potency is the fitted concentration of half-maximal effect. Particulars: recombinant GPX4, GR-coupled NADPH fluorescence, 15 min; series mostly up to 50 µM. Put shortly: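 GR-coupled assay: recombinant GPX4 preincubated 30 min with compound at room temperature; final 200 nM GPX4, 1 mM GSH, 0.5 mM cumene hydroperoxide, 0.5 mM NADPH, 100 nM GR, 0.01% BSA, pH 7.5 Tris. NADPH fluorescence (340/450 nm) read at 0 and 15 min.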

In experiment [7] the target is Luciferin 4-monooxygenase (Photinus pyralis) (UniProt P08659). Description: Primary firefly luciferase (FLuc) qHTS assay for identification of artifact compounds. (AID 1845220).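 For activity change, negative = inhibition: plate controls were DMSO vehicle for no effect and no enzyme for full effect.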 Note: nearly all actives have a fitted effect of over 60% in size. The conditions noted are these: purified firefly luciferase, luminescence, 5 min; series mostly up to 54.1 µM. Put shortly: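 D-luciferin and ATP (10 uM each, final) in Tris acetate buffer pH 7.6 were incubated with compounds for 15 min at room temperature. The reaction was started with 10 nM Photinus pyralis luciferase and luminescence read after 5 min. Percent inhibition was fitted to a 4-parameter Hill equation.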

The nature of experiment [8]: Primary fluorescence-based thiol-reactive (MSTI) qHTS assay for identification of artifact compounds. (AID 1845221). Note: nearly all actives have a fitted effect of over 65% in size. Note: potency is the fitted concentration of half-maximal effect. Particulars: MSTI thiol-reactivity probe, 1 h; series mostly up to 53.8 µM. Put shortly: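 MSTI probe at 4 uM final in 2% DMSO/PBS pH 7.4; compounds, 1 h at room temperature in dark. Fluorescence Ex/Em 525/598 nm, normalised to Acetyl-MSTI and MSTI, fitted to 4-parameter Hill.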

Experiment [9] relates to Nanoluciferase (engineered Oplophorus gracilirostris luciferase). Description: Primary Nanoluciferase (NLuc) qHTS assay for identification of artifact compounds. (AID 1845222).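 Note: 0% = DMSO and -100% = no enzyme.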 The conditions noted are these: NLuc-conditioned medium, Nano-Glo luminescence, 5 min; series mostly up to 54.1 µM. Put shortly:
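Diluted conditioned medium from NLuc-expressing S16 cells treated with compounds for 15 min at room temperature, then Nano-Glo substrate added; luminescence read after 5 min. Percent inhibition versus no-enzyme and DMSO controls fitted to 4-parameter Hill equation.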

The nature of experiment [10]: Primary redox qHTS assay for identification of artifact compounds. (AID 1845223). Particulars: Amplex Red/HRP redox cycling with DTT, fluorescence; series mostly up to 53.8 µM. In outline:
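Amplex Red (25 uM) and HRP (250 mU/mL) in HBSS, with compounds for 15 min, then 250 uM DTT for 30 min, room temperature, dark. Fluorescence 525/598 nm read; normalized to DMSO and 10 uM DA3003; Hill fit.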

The nature of experiment [11]: Quantitative High-Throughput drug screen in 47 multiple myeloma cell lines against the NCATS MIPE library collection: FR4_PLB cell viability assay (AID 1918924; note: potency is the fitted concentration of half-maximal effect; nearly all actives have a fitted effect of over 35% in size). Particulars: FR4_PLB myeloma cells viability, CellTiter-Glo ATP, 48 h; series mostly up to 45.8 µM. Put shortly: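 Myeloma cell lines, 500 cells per well, exposed to MIPE 4.0 library compounds for 48 h at 37C, 5% CO2. Viability from ATP by CellTiter-Glo luminescence; normalised to DMSO (100%) and media-only (0%) wells.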

The target in experiment [12] is Rap guanine nucleotide exchange factor 3 (Homo sapiens) (UniProt O95398). Briefly: Confirmatory qHTS for antagonist of cAMP-regulated guanine nucleotide exchange factor 3 (EPAC1) (AID 1645880). Note: potency is the fitted concentration of half-maximal effect; nearly all actives have a fitted effect of over 55% in size. The conditions noted are these: EPAC1 Rap1B-BODIPY-GDP exchange, fluorescence. Put shortly: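 Nucleotide exchange uses 100 nM EPAC1, 250 nM RAP1B-BODIPY-GDP and 50 uM GDP, with compounds in a concentration-titration series. After 5 min at room temperature, fluorescence (480 nm ex/540 nm em) is read every 5 min for 30 min. Data are normalized to control ATA and DMSO.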

Experiment [13] has the same target. Description: Confirmatory qHTS for agonist of cAMP-regulated guanine nucleotide exchange factor 3 (EPAC1) (AID 1645881).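 Note: EPAC1 catalysed release of BODIPY-GDP from Rap1B seen as fluorescence loss; nearly all actives have a fitted effect of over 75% in size.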 The conditions noted are these: EPAC1 Rap1B BODIPY-GDP exchange fluorescence, 100% = cAMP control response; series mostly up to 154 µM.
The target of experiment [14] is Rap guanine nucleotide exchange factor 4 (Homo sapiens) (UniProt Q8WZA2). Briefly: Confirmatory qHTS for agonist of cAMP-regulated guanine nucleotide exchange factor 4 (EPAC2) (AID 1645884).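 Note: nucleotide exchange releases bodipy-GDP from Rap1 and this lowers its fluorescence; % is set by controls: 0 for no effect and ±100 for the full control effect; nearly all actives have a fitted effect of over 65% in size.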 The conditions noted are these: EPAC2 GEF activity, Rap1B-BODIPY-GDP fluorescence, percent relative to cAMP agonist control; series mostly up to 154 µM.
Experiment [15] has the same target. Description: Confirmatory qHTS for antagonist of cAMP-regulated guanine nucleotide exchange factor 4 (EPAC2) (AID 1645885). Note: potency is the fitted concentration of half-maximal effect; nearly all actives have a fitted effect of over 25% in size. Particulars: EPAC2 Rap1B-BODIPY-GDP exchange fluorescence, biochemical.

The structures appear in SMILES notation. Values joined by “and” are separate entries in the source; they are usually repeats but may differ in a detail not shown here. Equal entries are not always repeated. Results filed as inconclusive are left out. A structure can be active in one record and inactive in another. Active and inactive are the calls of the source. Unless noted, calls come from the whole dose curve; as a rule, active = well fitted curve in the direction sought with a large enough effect; inconclusive = small, poorly fitted or top-dose-only effect, or another doubt; inactive = no such curve, though single readings can be large; an effect the other way counts as inactive or inconclusive.

Glutathione peroxidase 1 (Homo sapiens), sequence (P07203 whole entry, looked up): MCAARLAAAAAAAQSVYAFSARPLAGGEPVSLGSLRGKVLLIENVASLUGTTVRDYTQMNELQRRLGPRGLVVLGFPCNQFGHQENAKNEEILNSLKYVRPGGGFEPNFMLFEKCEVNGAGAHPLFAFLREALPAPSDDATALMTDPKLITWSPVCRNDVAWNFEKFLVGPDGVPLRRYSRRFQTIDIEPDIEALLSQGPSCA
Nicotinamide N-methyltransferase (Homo sapiens), sequence (P40261 whole entry, looked up): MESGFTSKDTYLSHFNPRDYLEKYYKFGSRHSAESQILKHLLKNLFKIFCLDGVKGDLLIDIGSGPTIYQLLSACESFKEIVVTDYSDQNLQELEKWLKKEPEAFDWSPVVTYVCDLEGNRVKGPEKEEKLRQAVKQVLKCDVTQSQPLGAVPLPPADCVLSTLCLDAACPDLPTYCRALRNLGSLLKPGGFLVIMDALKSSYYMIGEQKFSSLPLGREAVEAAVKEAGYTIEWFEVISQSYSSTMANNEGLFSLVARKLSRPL
Phospholipid hydroperoxide glutathione peroxidase GPX4 (Homo sapiens), sequence (P36969 whole entry, looked up): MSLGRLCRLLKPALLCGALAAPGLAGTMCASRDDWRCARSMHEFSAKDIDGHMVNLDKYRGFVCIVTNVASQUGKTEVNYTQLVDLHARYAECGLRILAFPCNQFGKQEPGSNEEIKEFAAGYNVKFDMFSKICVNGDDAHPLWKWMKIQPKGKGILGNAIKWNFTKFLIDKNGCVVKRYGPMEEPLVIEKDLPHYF
Catechol O-methyltransferase (Homo sapiens), sequence (P21964 whole entry, looked up): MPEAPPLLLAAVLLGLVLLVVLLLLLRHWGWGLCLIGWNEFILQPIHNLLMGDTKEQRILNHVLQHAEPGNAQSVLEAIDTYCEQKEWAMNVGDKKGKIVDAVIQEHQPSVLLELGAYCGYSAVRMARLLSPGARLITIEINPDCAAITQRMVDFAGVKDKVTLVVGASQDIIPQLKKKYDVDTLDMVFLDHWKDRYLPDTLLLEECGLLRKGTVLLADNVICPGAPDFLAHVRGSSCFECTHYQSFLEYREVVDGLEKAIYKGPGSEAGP
Phenylethanolamine N-methyltransferase (Homo sapiens), sequence (P11086 whole entry, looked up): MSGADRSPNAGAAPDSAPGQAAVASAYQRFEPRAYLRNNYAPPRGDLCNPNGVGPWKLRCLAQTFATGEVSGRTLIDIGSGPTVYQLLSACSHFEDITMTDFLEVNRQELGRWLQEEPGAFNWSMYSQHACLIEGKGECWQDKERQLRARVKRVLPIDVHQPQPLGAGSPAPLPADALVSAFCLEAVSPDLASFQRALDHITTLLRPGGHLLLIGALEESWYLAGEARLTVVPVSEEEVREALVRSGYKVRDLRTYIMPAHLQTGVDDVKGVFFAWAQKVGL
Rap guanine nucleotide exchange factor 4 (Homo sapiens), sequence (Q8WZA2 whole entry, looked up): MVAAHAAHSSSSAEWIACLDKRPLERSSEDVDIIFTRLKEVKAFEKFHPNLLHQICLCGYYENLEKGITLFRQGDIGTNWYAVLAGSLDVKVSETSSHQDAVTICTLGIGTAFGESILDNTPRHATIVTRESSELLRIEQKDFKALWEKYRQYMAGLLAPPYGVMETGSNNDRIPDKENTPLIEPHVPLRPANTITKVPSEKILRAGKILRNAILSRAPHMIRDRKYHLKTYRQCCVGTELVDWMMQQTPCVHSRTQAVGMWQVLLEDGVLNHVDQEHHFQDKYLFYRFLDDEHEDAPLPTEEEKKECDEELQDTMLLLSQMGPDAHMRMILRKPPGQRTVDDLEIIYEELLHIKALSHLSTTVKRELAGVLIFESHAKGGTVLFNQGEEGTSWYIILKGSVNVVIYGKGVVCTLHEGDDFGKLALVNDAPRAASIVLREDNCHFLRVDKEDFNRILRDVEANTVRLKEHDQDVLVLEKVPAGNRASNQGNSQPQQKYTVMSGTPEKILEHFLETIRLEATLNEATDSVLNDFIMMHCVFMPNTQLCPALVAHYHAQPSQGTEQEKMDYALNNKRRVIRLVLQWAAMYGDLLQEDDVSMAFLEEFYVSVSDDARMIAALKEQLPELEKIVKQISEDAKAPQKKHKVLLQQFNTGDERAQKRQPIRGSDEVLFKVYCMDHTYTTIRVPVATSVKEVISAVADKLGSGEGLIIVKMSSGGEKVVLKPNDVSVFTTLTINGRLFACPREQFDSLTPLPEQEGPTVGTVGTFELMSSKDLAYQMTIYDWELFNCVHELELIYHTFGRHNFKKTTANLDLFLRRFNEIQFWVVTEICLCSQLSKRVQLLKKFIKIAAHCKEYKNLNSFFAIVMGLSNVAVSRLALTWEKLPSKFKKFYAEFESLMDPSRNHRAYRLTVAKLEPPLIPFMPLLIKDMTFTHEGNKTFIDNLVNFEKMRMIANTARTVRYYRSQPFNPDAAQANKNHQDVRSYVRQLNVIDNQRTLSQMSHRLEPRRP
Rap guanine nucleotide exchange factor 3 (Homo sapiens), sequence (O95398 whole entry, looked up): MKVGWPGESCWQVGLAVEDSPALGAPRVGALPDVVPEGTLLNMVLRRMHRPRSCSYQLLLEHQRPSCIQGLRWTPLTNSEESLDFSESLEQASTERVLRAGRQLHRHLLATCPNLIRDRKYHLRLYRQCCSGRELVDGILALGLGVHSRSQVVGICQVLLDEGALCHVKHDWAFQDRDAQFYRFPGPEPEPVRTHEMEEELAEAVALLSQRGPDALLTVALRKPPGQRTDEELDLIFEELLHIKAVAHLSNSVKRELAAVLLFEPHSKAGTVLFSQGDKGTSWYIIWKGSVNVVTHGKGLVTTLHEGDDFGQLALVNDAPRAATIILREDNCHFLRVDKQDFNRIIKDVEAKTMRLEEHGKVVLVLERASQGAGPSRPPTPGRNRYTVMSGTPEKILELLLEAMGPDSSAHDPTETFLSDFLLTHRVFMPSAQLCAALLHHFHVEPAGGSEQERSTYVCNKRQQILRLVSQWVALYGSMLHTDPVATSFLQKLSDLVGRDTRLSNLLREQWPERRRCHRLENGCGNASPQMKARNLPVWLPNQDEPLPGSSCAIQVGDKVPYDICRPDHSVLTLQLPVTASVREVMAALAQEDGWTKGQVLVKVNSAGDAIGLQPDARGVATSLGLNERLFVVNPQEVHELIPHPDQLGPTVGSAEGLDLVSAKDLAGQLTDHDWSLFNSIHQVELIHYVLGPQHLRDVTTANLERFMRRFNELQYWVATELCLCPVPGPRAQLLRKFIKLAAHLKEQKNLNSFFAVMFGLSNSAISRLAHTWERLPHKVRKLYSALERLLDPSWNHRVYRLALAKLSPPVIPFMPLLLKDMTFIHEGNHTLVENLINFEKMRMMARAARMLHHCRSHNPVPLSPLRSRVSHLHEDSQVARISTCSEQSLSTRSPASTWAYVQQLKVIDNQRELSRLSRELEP

Turning to `CCn1nnc2c(N3CCOCC3)nc(-c3ccc(NC(=O)Nc4ccc(C(=O)N5CCN(C)CC5)cc4)cc3)nc21`, the results for the activity in experiment [1], in experiment [3] and in experiment [4] were -6.26%, -65.9% and -1.56%, respectively. Moreover, the activity change, negative = inhibition in [2] is 0%. The Potency entry in experiment [5], in experiment [6], in experiment [7], in experiment [8], in experiment [9] and in experiment [10] was “inactive” each time.

As for `Cc1ccc(C(N)=O)cc1Nc1nccc(-c2cn(C(C)C)c3cnccc23)n1`, the activity in experiment [1] was -56.6%; in [3] it was -53.8%; in [4] it was -56%. The Potency is 27.1 µM (active) in experiment [2] and 9.35 µM (active) in experiment [11]. Also, the Potency entry in experiment [5], in experiment [6], in experiment [8], in [9] and in experiment [10] was “inactive” each time.

Turning to `Cc1c(CN2CCN(S(C)(=O)=O)CC2)sc2c(N3CCOCC3)nc(-c3cnc(N)nc3)nc12`, the activity in experiment [1] was -10.4%; in experiment [3] it was -17.8%; in [4] it was -14.7%. Also, the activity change, negative = inhibition in experiment [2] is -5.48%. The Potency entry in experiment [5], in experiment [6], in experiment [7], in experiment [8], in experiment [9] and in experiment [10] was “inactive” throughout. Further, the Potency in experiment [11] was 0.105 µM (active).

Turning to `CN1CCC(CNc2ccc3ncc(-c4cccc(OC(F)(F)F)c4)n3n2)CC1`, the activity in experiment [1] is -52.2%; in experiment [3] it was -51.9%; in experiment [4], -68.8%. In addition, the Potency in experiment [2] was 30.4 µM (active); in experiment [6] it was 22.7 µM (active) and 14.3 µM (active); in experiment [11], 18.7 µM (active). Further, the Potency entry in experiment [8], in [9] and in [10] was “inactive” in each case.

For `O=C(O)C1(Cc2cccc(Nc3nccs3)n2)CCC(Oc2cccc(Cl)c2F)CC1` (stereo not given), the activity in [1] is -35%; in experiment [3], -34.5%; in experiment [4], -68.7%. In addition, in experiment [2], the Potency is 42.9 µM (active). The Potency result in experiment [5], in [6], in experiment [7], in experiment [8], in [9] and in [10] was “inactive” each time.

Turning to `COc1cc(C(=O)NS(=O)(=O)c2ccccc2C)ccc1Cc1cn(C)c2ccc(NC(=O)OC3CCCC3)cc12`, the results for the Potency in experiment [12], in [15] and in experiment [6] were 25 µM (active), 49.4 µM (active) and 9.04 µM (active), respectively. In addition, the outcome in experiment [13] and in experiment [14] was “inactive” each time. For the same compound, the Potency result in [5] is “inactive”.

On to `Nc1cccc(-c2cc3c(Oc4cccc(O)c4)ncnc3[nH]2)c1`, for which the activity is -47.2% in [1], -47.2% in experiment [3] and -55.3% in [4]. For the same compound, the Potency was 30.4 µM (active) in experiment [2]; “inactive and 14.3 µM (active)” in experiment [6]; 9.47 µM (active) in [8]; 14.8 µM (active) in experiment [11]. For the same compound, the Potency result in experiment [5], in experiment [9] and in [10] was “inactive” in each case.

On to `COCCOc1ccc2c(c1)ncn2-c1ccc2cccc(N3CCC(N)CC3)c2n1`, for which the activity in experiment [1] is -17.6%; in [3], -9.06%; in experiment [4], -17.7%. Besides, the values for the Potency in experiment [2] and in [11] were 48.2 µM (active) and 10.5 µM (active), respectively. In addition, the Potency result in experiment [5], in experiment [6], in [8] and in experiment [9] was “inactive” in each case.
